Assay [1] concerns the target T1, Aspartate--tRNA(Asp/Asn) ligase (Mycobacterium tuberculosis (strain ATCC 25618 / H37Rv)) (UniProt P9WFW3). Also: in the data most compounds retested in dose-response had high values.
T1 sequence (whole entry): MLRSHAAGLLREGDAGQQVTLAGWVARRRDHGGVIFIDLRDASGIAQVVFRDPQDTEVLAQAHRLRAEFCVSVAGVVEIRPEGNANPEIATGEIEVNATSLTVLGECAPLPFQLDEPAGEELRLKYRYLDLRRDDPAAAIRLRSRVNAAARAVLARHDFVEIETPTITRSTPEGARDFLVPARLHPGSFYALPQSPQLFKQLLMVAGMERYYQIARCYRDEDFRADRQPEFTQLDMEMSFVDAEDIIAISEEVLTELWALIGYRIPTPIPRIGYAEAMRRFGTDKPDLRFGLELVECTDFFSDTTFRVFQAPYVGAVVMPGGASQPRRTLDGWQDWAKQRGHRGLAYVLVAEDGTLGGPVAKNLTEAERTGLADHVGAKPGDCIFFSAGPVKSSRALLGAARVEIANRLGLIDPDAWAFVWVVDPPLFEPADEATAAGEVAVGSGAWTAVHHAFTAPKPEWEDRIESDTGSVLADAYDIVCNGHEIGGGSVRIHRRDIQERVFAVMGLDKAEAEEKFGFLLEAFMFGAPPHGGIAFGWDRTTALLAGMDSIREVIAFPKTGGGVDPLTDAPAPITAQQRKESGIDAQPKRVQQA
Description: Assay for Asp RNA synthetase-1 from Mycobacterium tuberculosis. The format is functional. Also noted: scale not given: direction of the effect not stated beside the values. The settings on record: 30 µM.

Assay [2] concerns the target Shiga toxin 2 (Escherichia coli O157:H7) (UniProt P09385+P09386). Description: E. coli 0.157:H7 Shiga Toxin SOP - stx2 screening assay. The arrangement: scale not given: direction of the effect not stated beside the values. The settings on record: 30 µM. The assay is classed as functional.

For `COCCN1CCC(NCc2cccc(F)c2)C1` (centres undefined), the Percent Effect is -3.37% in assay [1] and -17.4% in assay [2].

As for `CN(c1ccc(C(=O)NCCCN2CCOCC2)c(Cl)c1)S(C)(=O)=O`, the values for the Percent Effect in assay [1] and in assay [2] were -4.13% and -32.5%, respectively.

With `CCS(=O)(=O)N1CCOC2(CCCN(c3ccc(C)nn3)C2)C1` (centres undefined), the Percent Effect is 3.41% in assay [1] and -15.9% in assay [2].

On to `CC(C)Cc1noc(CN2CCN(CCOc3ccc(Cl)cc3)CC2)n1`, for which the figures for the Percent Effect in assay [1] and in assay [2] were 0.745% and 10.8%, respectively.

Consider `Cc1nc(C)c(C(=O)NCCNc2ncccc2C#N)s1`, for which the Percent Effect in assay [1] was 0.324%; in assay [2], -20.6%.

`Cc1nc2cc(C3CCN(Cc4cccc(F)c4F)C3)nn2c(O)c1C` (centres undefined): the Percent Effect in assay [1] is 2.37%; in assay [2], -139%.

Take `Cc1nc(C2CCCN(C(=O)CCCn3ccnc3C)C2)no1` (centres undefined): the Percent Effect was -1% in assay [1] and 14.1% in assay [2].

As to `O=C(c1ccsc1)N1CC[C@H]2C[C@@H](c3nnc(C4CC4)o3)O[C@@H]2C1`, the Percent Effect in assay [1] was 0.51%; in assay [2], -18.9%.

As for `Cc1nc(N2CCCC2)nc2c1CCN(C(=O)CC1CC1)CC2`, the Percent Effect is -1.6% in assay [1] and -20.8% in assay [2].

Consider `Cn1nc(CNC(=O)C2COc3ccccc3O2)cc1C1CC1` (centres undefined), for which the Percent Effect in assay [1] is 6.34%; in assay [2], 17%.

As for `CCc1nc2n(n1)CC(NCc1nc(C)ccc1O)CC2` (centres undefined), the Percent Effect in assay [1] was -1.83%; in assay [2], 11.7%.

Consider `Cc1ccc2c(c1)C1(CCNCC1)CN2C(=O)CN(C)C`, for which the Percent Effect in assay [1] was -0.657%; in assay [2], 6.1%.

Consider `CC(=O)N1CCCN(C(=O)c2ccn(-c3cccc(Cl)c3)n2)CC1`, for which the Percent Effect in assay [1] amounted to 3%; in assay [2], 5.49%.

For `CC(=O)N1CCCN(C(=O)CCc2c(C)noc2C)CC1`, the Percent Effect in assay [1] was -5.26%; in assay [2], 2.24%.

For the compound `COc1ccc(OC)c(C(O)CN2CC(n3cccn3)C2)c1` (centres undefined), the results for the Percent Effect in assay [1] and in assay [2] were -0.9% and 21.2%, respectively.

As to `Cc1occc1C(=O)N1CCC2(CC1)CC(c1cccnc1)C(=O)N2C` (centres undefined), the Percent Effect in assay [1] was -1.22%; in assay [2], -20.1%.

As for `COC(=O)N1CCc2ccc(NC(=O)c3cn(C)nn3)cc2C1`, the Percent Effect in assay [1] is -0.627%; in assay [2], -90%.
